Where a name gives a salt, the structure may show the parent alone.
system: Saccharomyces cerevisiae BY4741 SeMeCo community; test: z-score of subpopulation abundance vs DMSO median, subpopulation auxotrophic for UM; higher = larger share of this subpopulation than in DMSO controls; details: 10 µM; 24 h; SM minimal medium; subpopulation (auxotrophy): UM
Method: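 Fluorescent four-plasmid SeMeCo (self-establishing metabolically cooperating S. cerevisiae BY4741 community; plasmids pH-mRuby2, pL-mWasabi, pU-eCFP, pM-TagRFP657) was grown 24 h in minimal SM medium with each Selleck FDA-approved drug at 10 µM in 384-well plates. Cells were fixed and imaged by high-content confocal microscopy. For each auxotrophic subpopulation (and the prototroph), a z-score gives the deviation from the DMSO vehicle-control population median.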

SMILES | z-score of subpopulation abundance
CC(=O)OCC1=C(C(=O)O)N2C(=O)C(N)C2SC1 (centres undefined) [7-Aminocephalosporanic acid] | 0
CN1[C@@H]2C[C@@H](OC(=O)[C@H](CO)c3ccccc3)C[C@H]1[C@@H]1O[C@@H]12 [Scopolamine HBr] | -0.95
C#C[C@]1(O)C=C[C@H]2[C@@H]3CCC4=CC(=O)CC[C@@H]4[C@H]3CC[C@@]21CC [Gestodene] | -1.14
C[C@H]1O[C@H](O[C@H]2[C@H](O)[C@@H](O)[C@@H](O)[C@H](O)[C@@H]2O)[C@@H](N)C[C@@H]1NC(=N)C(=O)O [Kasugamycin hydrochloride] | -0.17
CC[C@H]1[C@@H]2C[C@H]3[C@@H]4N(C)c5ccccc5[C@]45C[C@@H]([C@@H]2[C@H]5O)N3[C@@H]1O [Ajmaline] | -0.04
CCCCCCCCCCCCCCCC[n+]1ccccc1 [Cetylpyridinium Chloride] | 3.46
COc1cc2c(cc1OC)C1CC(=O)C(CC(C)C)CN1CC2 (centres undefined) [Tetrabenazine (Xenazine)] | -0.68
COc1ccc2c3c([nH]c2c1)C(C)=NCC3 [Harmaline] | -9.37
CC[N+](C)(CC)CCOC(=O)C(O)(c1ccccc1)c1ccccc1 [Methylbenactyzine Bromide] | -0.66
NCCc1c[nH]c2ccc(O)cc12 [Serotonin HCl] | -0.02
CN(C)C(=O)Oc1cccc([N+](C)(C)C)c1 [Neostigmine Bromide] | -0.71
COc1ccc2c(c1)[C@]13CCCC[C@@H]1[C@H](C2)N(C)CC3 [Dextromethorphan hydrobromide hydrate] | -0.52
CN1[C@@H]2C[C@@H](OC(=O)[C@H](CO)c3ccccc3)C[C@H]1[C@@H]1O[C@@H]12 [Scopolamine HBr trihydrate] | -0.11
CCN(C)C(=O)Oc1cccc([C@H](C)N(C)C)c1 [Rivastigmine] | 0.75
CCOC(=O)Nc1ccc(NCc2ccc(F)cc2)cc1N [Retigabine] | -1.09
C=CN1CCCC1=O.II [Povidone iodine] | 0.16
O=C(O[C@H]1C[C@H]2CC[C@@H](C1)[N+]21CCCC1)C(O)(c1ccccc1)c1ccccc1 [Trospium chloride] | -0.43

SMILES | z-score of subpopulation abundance
CCN1CC2(OC(=O)c3ccccc3NC(C)=O)CCC(OC)C34C1C(CC23)C1(O)CC(OC)C2CC4C1(O)C2OC (centres undefined) [Lappaconitine] | 0.23
COC(=O)C1=CCCN(C)C1 [Arecoline HBr] | 0.61
COc1ccc(C(CN(C)C)C2(O)CCCCC2)cc1 (centres undefined) [Venlafaxine HCl] | 0.66
CC(C)N(CCC(C(N)=O)(c1ccccc1)c1ccccn1)C(C)C (centres undefined) [Disopyramide] | -0.64
NCC(O)c1ccc(O)cc1 (racemic) [(+,-)-Octopamine HCl] | -0.79
CN(C)[C@@H]1C(=O)C(C(N)=O)=C(O)[C@@]2(O)C(=O)C3=C(O)c4c(O)ccc(Cl)c4[C@@](C)(O)[C@H]3C[C@@H]12 [Chlortetracycline HCl] | -0.66
CCN(C)C(=O)Oc1cccc([C@H](C)N(C)C)c1 [Rivastigmine Tartrate] | -0.84
C[CH2][Hg][S]c1ccccc1C(=O)[O-].[Na+] [Thimerosal] | 6.06
CN(C)[C@@H]1C(=O)C(C(N)=O)=C(O)[C@@]2(O)C(=O)C3=C(O)c4c(O)cccc4[C@@](C)(O)[C@H]3[C@H](O)[C@@H]12 [Oxytetracycline Dihydrate] | -0.39
Cc1cc(O)ccc1Cl [Chlorocresol] | -0.48
Nc1ccncc1 [4-Aminopyridine] | -0.05
COc1ccc2[nH]cc(CCN)c2c1 [5-Methoxytryptamine] | 1.16
O=c1cccc2n1C[C@@H]1CNC[C@H]2C1 [Cytisine] | -0.6
CN1[C@@H]2CC[C@H]1C[C@@H](OC(=O)C(CO)c1ccccc1)C2 (some centres undefined) [Atropine sulfate monohydrate] | 0.69
COc1ccc(C=O)cc1 [p-Anisaldehyde] | -0.71
C=C[C@H]1CN2CC[C@H]1C[C@H]2[C@H](O)c1ccnc2ccccc12 [Cinchonidine] | 0.45
CCN(CC)CCOC(=O)C(O)(c1ccccc1)c1ccccc1 [Benactyzine hydrochloride] | 0.21

Reference: the supplement of paper PMC8975748
